These compounds were tested on MARK2.
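Also: kd values determined as follow-up on hits from a single-replicate KINOMEscan panel screen.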

| SMILES | Kd [µM] |
| --- | --- |
| CCn1c(-c2ccncc2)nc2cnccc21 [SB-735216] | > 10 |
| Cl.Cn1ccc(-c2cccc(Nc3ccnc4cc(-c5nccs5)ccc34)c2)n1 [GW525701] | > 10 |
| O=c1cc(N2CCOCC2)nc2n(Cc3cccc(Cl)c3)ccn12 [GSK2296823] | > 10 |

Each compound was assayed on T1, MEK5.
T1 construct: gene MAP2K5

| SMILES | Kd [nM] |
| --- | --- |
| COc1ccc(-c2oc3ncnc(N)c3c2-c2ccc(OC)cc2)cc1 [SB-589132] | 3000 |
| COc1cc2c(Nc3cccc(NC(=O)c4ccccc4)c3)ncnc2cc1OCCCN1CCOCC1 [GSK223810] | 940 |
| Cl.c1ccc(Cn2ccc3cc(Nc4ncnc5ccccc45)ccc32)cc1 [GW275568] | 770 |
| Cl.c1ccc(Cn2ncc3cc(Nc4ncnc5ccccc45)ccc32)cc1 [GW273749] | 90 |
| CCc1nc(-c2cccc(N(C)S(=O)(=O)c3ccccc3)c2)c(-c2ccnc(Nc3ccc(N4CCN(C(C)=O)CC4)nc3)n2)s1 [GSK1645895] | 7 |
| CS(=O)(=O)CCNCc1ccc(-c2ccc3ncnc(Nc4ccc(OCc5ccccc5)c(Cl)c4)c3c2)o1.Cl [GW574783] | 1000 |
| Oc1ccc2ncnc(Nc3ccc(OCc4ccccc4)cc3)c2c1 [GI262866] | 82 |
| Cl.Cn1ccc(-c2cccc(Nc3ccnc4cc(-c5nccs5)ccc34)c2)n1 [GW525701] | 960 |
| O=C(CCO)NCCn1ccc2ncnc(Nc3ccc(Oc4cccc(C(F)(F)F)c4)c(Cl)c3)c21 | 15 |
| COc1cc2ncnc(Nc3ccc(OCc4ccccc4Br)c(Cl)c3)c2cc1OC.Cl [GI261590] | 98 |
| OCCOCCn1ccc2ncnc(Nc3ccc(Oc4cccc(Cl)c4)c(Cl)c3)c21 | 200 |
| O=C(Nc1n[nH]c2nc(-c3ccco3)c(Br)cc12)c1ccc(CN2CCCC2)cc1.O=C(O)[C@H](O)[C@@H](O)C(=O)O [SB-742352] | 550 |
| Cn1ccc2ncnc(Nc3ccc(Oc4cccc(Cl)c4)c(Cl)c3)c21 | 25 |
| CC(=O)Nc1n[nH]c2ncc(-c3ccccc3)cc12 [SB-548492] | 290 |
